Shown are actives, neighbours in structure and some others; about 0.92% of the full set was active somewhere.
APE1 inh-1 – inhibitors of human APE1 endonuclease; Potency, µM (titrated, usually from 65.8 µM), for the others: at the top dose activity change, negative = inhibition, most hits filed as inhibitors; recombinant APE1, TAMRA/BHQ-2 abasic DNA cleavage fluorescence; 0.35% of 350,000 active;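 note: plate controls were vehicle for no effect and reference inhibitor for full effect; nearly all actives have a fitted effect of over 55% in size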
Target sequence (P27695 whole entry, looked up): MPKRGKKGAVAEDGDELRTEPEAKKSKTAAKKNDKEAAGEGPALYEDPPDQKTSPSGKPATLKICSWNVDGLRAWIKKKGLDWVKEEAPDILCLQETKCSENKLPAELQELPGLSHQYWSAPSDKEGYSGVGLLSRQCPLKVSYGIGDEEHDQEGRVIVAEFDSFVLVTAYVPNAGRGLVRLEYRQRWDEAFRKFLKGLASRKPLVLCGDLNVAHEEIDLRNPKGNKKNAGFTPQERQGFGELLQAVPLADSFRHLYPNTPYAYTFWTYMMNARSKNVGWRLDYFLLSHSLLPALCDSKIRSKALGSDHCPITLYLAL
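Activity was derived from the fluorescence gain between first and third kinetic reads (60 s intervals, ex 525/em 598 nm) after 50 nM THF-abasic TAMRA/BHQ-2 duplex was added to 0.75 nM APE1 preincubated 15 min with compound.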
FEN1 inh – blocks human flap endonuclease 1 | P39748 | Recombinant FEN1 flap cleavage, fluorescence, 15 min | Potency, µM (doses to about 114 µM), for the others: at the top dose activity change, negative = inhibition, usual class: inhibitors | 0.35% of 390,000 active | AID 588795; note: nearly all actives have a fitted effect of over 65% in size
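Enzyme 10 nM, 15 min RT preincubation with compound; start with substrate 50 nM final; reads at 0 and 15 min; qHTS titration, four-parameter Hill fit.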
RECQ1 inh – inhibitors of human RECQ1 DNA helicase. P46063. RECQ1 DNA unwinding, red fluorescence kinetic read. Potency, µM (top dose mostly 57.3 µM), for the others: top-dose activity, negative = inhibition, actives largely listed as inhibitors. 0.54% of 240,000 active;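 note: plate controls were vehicle for no effect and no enzyme for full effect; nearly all actives have a fitted effect of over 30% in size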
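RECQ1T1 50 nM; forked duplex (20 bp + 30-nt ss tails) 200 nM, ATP 2 mM final; pH 8.0, 2 mM MgCl2, 2.5 ug/ml poly(dI-dC); 15 min compound preincubation; discontinuous kinetic read over 2 h at RT.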
BLM inh – inhibitors of human Bloom syndrome helicase BLM; 0.2% of 350,000 active; Potency, µM (top dose mostly 56.1 µM), without a hit: at the top dose activity change, negative = inhibition, actives largely listed as inhibitors; AID 2528; recombinant BLM DNA unwinding, fluorescence dequenching;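 note: plate controls were vehicle for no effect and no enzyme for full effect; nearly all actives have a fitted effect of over 35% in size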
TDP1 block – TDP1 (human) enzyme inhibition | recombinant TDP1, AlphaScreen DNA substrate cleavage | Potency, µM (doses to about 130 µM), inactives show at the highest dose activity change, negative = inhibition, actives largely listed as inhibitors | 0.28% of 350,000 active; note: nearly all actives have a fitted effect of over 40% in size
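Tdp1 1 nM final; 15 min RT w/ cpd; substrate 15 nM, 5 min; beads 10 ug/ml, 10 min; AlphaScreen read. Neg ctrl: no enzyme.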
DNA dye displace – displaces fluorescent dye from DNA, flagging APE1 artifacts. 7% of 480 active. shares compounds with APE1 inh-1. Potency, µM (doses to about 28.5 µM), without a hit: at the highest dose activity change, negative = inhibition, usual class: inhibitors. DNA fluorescent dye displacement counterscreen, fluorescence. AID 2564;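 note: loss of thiazole orange fluorescence as the dye is displaced from duplex DNA; 0% = ThO with dsDNA and no compound and -100% = ThO without dsDNA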
Endo IV inh – Endo IV (E. coli) inhibition counter-screen | shares compounds with APE1 inh-1 | E. coli Endo IV, fluorogenic AP-site DNA cleavage | Potency, µM (highest dose often 27.1 µM), for inactives: at the top dose activity change, negative = inhibition, most hits filed as inhibitors | 4% of 560 active;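 note: plate controls were uninhibited enzyme wells for no effect and no enzyme buffer wells for full effect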
APE1 inh-2 – APE1 (human) endonuclease inhibition, confirmation | 44% of 750 active | AID 2572 | shares compounds with APE1 inh-1 | purified APE1, fluorogenic abasic-site DNA cleavage | Potency, µM (doses to about 57.1 µM), without a hit: at the highest dose activity change, negative = inhibition, most hits filed as inhibitors; note: nearly all actives have a fitted effect of over 30% in size
APE1 FP inh – APE1 (human) DNA binding inhibition, fluorescence polarization; shares compounds with APE1 inh-1; APE1 binding to TAMRA-labelled double-stranded DNA, fluorescence polarization displacement; Potency, µM (doses to about 28.5 µM), inactives show at the highest dose activity, negative = inhibition, actives largely listed as inhibitors; 7% of 480 active; AID 2573
* marks the source's active call; other numbers are inactive results; ? = inconclusive; · = not tested or not shown; ! = not active in a repeat; [ ] = dose if it differs, or a comment. Calls come from the whole dose curve; as a rule, active = well fitted curve in the direction sought with a large enough effect; inconclusive = small, poorly fitted or top-dose-only effect, or another doubt; inactive = no such curve, though single readings can be large; an effect the other way counts as inactive or inconclusive. Unless noted, % is set by controls: 0 for no effect and ±100 for the full control effect; potency is the fitted concentration of half-maximal effect.

SMILES	APE1 inh-1	FEN1 inh	RECQ1 inh	BLM inh	TDP1 block	Endo IV inh	APE1 inh-2	others
C=CCn1c(O)c(/C(CC)=N/NC(=S)Nc2ccccc2)c(=O)[nH]c1=O	?	2%	-12%	-2%	40µM*	·	?
O=[N+]([O-])c1ccc(NCc2ccc(Cl)cc2)c2ccncc12	53%	13%	·	-14%	·	·	·
CC(C)NC(C)Cc1ccc(I)cc1 (stereo not given)	8%	8%[57.1 µM]	1%	-4%	6%	-5%[57.1 µM]	-19%
[O-]/[N+](=N\O)c1ccccc1	1%	·	-1%	·	22%	·	·
CC(C)CC(=O)Nc1ccc(C(=O)Cn2c(=O)oc3ccccc32)cc1	?	-10%	-4%	-12%	-6%	-4%	?	DNA dye displace=-8%;APE1 FP inh=4%
Cc1cc(/C=C2\C(=O)NC(=O)N(c3ccc(F)cc3)C2=O)c(C)n1-c1cccc(C(=O)O)c1	5%	-6%	3%	-3%	0%	·	·
Oc1cc(O)c2c(c1)OC(c1cc(O)c(O)c(O)c1)C(O)C2 (stereo not given)	10µM*	·	35µM*	-27%	16µM*	16%[57.1 µM]	5µM*
NCC(O)c1cc(O)c(O)cc1F (stereo not given)	1.1µM*!	-32%	?	·	·	-2%[57.1 µM]	-20%
O=c1c2ccccc2nc(/C=C/c2cccnc2)n1Cc1ccccc1	?	89µM*	-7%	-6%	10µM*	·	28µM*
COc1cc(-c2oc3cc(O)cc(O)c3c(=O)c2O)ccc1O	?	?	-10%	-6%	15%	·	·
C=C1C=C(C(F)F)n2ncc(C(=O)NCc3ccccc3F)c2N1	·	-30%	·	·	·	·	·
CC1(C)CC(=O)C2=C(C1)OC(N)=C([N+](=O)[O-])C2c1ccc(C#N)s1 (stereo not given)	?	-5%	28µM*	-2%	-6%	·	·
O=C(Nc1cc[c]([Sb](=[O])([OH])[OH])cc1)c1ccccc1	·	40µM*	·	·	·	·	·
CC1Cc2ccccc2N1NC(=O)c1ccc(Cl)c(S(N)(=O)=O)c1 (stereo not given)	2.2µM*!	-8%	-5%	-8%	3%	18%[57.1 µM]	-10%	DNA dye displace=1%[57.1 µM];APE1 FP inh=8%[57.1 µM]
O=C(OC1Cc2c(O)cc(O)cc2OC1c1cc(O)c(O)c(O)c1)c1cc(O)c(O)c(O)c1 (stereo not given)	0.28µM*	·	1.6µM*	?	·	9%[57.1 µM]	0.089µM*
CCn1cc(C(=O)O)c(=O)c2cc3c(cc21)OCO3	2%	·	-2%	-2%	-3%	3%[57.1 µM]	-12%
CCCCCCCCCCCCCCOS(=O)(=O)O	-4%	·	?	?	8%	·	·
CCCCC/C=C\C/C=C\CCCCCCCCCC(=O)NCCc1ccc(O)c(O)c1	-3%	·	1%	-4%	6%	·	·
ClC1=C(Cl)[C@]2(Cl)[C@@H]3[C@H]4C[C@H]([C@@H]5O[C@H]45)[C@@H]3[C@@]1(Cl)C2(Cl)Cl	4%	·	·	·	·	·	·
CC(C)c1ccc(N2C(=O)NC(=O)/C(=C/C=C/c3ccco3)C2=O)cc1	?	?	?	-21%	0%	·	·
CCCCCCCCOC(=O)c1ccccc1C(=O)OCCCCCCCC	4%	·	5%	1%	2%	·	·
